# Rows were chosen to be rich in hits. Some 5.7% of all compounds tested hit in one or more screens of this group.
# KB-3-1 cytotox: KB-3-1 parental cell cytotoxicity; KB-3-1 viability, CellTiter-Glo ATP luminescence, 72 h; Potency, µM (highest dose often 46.1 µM), most hits filed as cytotoxic; 1.4% of 400,000 active; AID 1347075; note: potency is the fitted concentration of half-maximal effect; nearly all actives have a fitted effect of over 60% in size
#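 Screening of KB-3-1 cells (DMEM, 10% FBS, phenol-red free) ran from lowest to highest compound concentration; after 72 h at 37 °C viability was read luminescently and curves fitted.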
# PI4K2A inh: inhibitors of human PI4K2A | purified PI4K2A, ADP-Glo luminescence, 1 h; active compounds read low | AID 1346378 | 0.13% of 420,000 active | activity change, negative = inhibition, % at 76.9 µM; in the data active = activity change below about -50%; inconclusive = mostly about -30% to -49%;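 note: -100% = wells without enzyme as full effect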
# Target sequence (Q9BTU6 whole entry, looked up): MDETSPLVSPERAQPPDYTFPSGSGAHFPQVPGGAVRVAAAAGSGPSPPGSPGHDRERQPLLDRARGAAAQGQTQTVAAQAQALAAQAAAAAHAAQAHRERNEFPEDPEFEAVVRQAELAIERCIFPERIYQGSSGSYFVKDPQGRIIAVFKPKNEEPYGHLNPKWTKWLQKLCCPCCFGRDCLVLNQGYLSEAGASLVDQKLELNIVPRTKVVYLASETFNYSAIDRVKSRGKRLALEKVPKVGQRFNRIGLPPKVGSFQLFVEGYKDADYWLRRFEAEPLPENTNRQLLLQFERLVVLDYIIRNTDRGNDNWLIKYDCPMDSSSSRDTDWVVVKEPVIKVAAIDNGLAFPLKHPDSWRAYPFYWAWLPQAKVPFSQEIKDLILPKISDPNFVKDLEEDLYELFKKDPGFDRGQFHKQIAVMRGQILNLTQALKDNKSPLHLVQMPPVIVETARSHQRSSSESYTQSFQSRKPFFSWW
#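 Compounds are screened against recombinant PI4K2A using PI as substrate and ATP, the latter dispensed at 300 microM. Reactions run one hour at ambient temperature before ADP-Glo detection; full inhibition defined by wells lacking enzyme.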
# Nrf2 inh: Nrf2 pathway inhibition | AID 504444 | A549 ARE-Fluc reporter, luciferase luminescence, 18-24 h | Potency, µM (top dose mostly 46 µM), without a hit: at the highest dose activity change, negative = inhibition, hits mostly inhibitors | 2.1% of 360,000 active; note: potency is the fitted concentration of half-maximal effect; nearly all actives have a fitted effect of over 60% in size
#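 A549 ARE_Fluc cells, 5000/well, 5% FBS OPTI-MEM; compounds in dose-response, 18-24 h at 37 °C/5% CO2; CellTiter-Fluor viability read (Ex 405/Em 525), then BugLite luciferase luminescence = Nrf2 activity.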
# A549 viability: kills or reduces viability of A549 cells in Nrf2 counter-screen; A549 ARE-Fluc cells, CellTiter-Fluor viability, 18-24 h; Potency, µM (titrated, usually from 46 µM), for inactives: top-dose activity change, negative = cytotoxicity, usual class: inhibitors; 0.16% of 390,000 active; AID 504648; note: potency is the fitted concentration of half-maximal effect
#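 A549 ARE_Fluc cells in 5% FBS OPTI-MEM were exposed to compounds in concentration-response for 18-24 h at 37 deg C. Viability was read by CellTiter-Fluor fluorescence (Ex 405/Em 525) after 30 min, before the luciferase read.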
# KB-V1 MDR tox: KB-V1 MDR subline cytotoxicity; KB-V1 MDR cells viability, CellTiter-Glo, 72 h; Potency, µM (highest dose often 46.1 µM), hits mostly cytotoxic; 3.4% of 400,000 active; AID 1347076; note: potency is the fitted concentration of half-maximal effect; nearly all actives have a fitted effect of over 60% in size
#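 Luminescent ATP read-out (CellTiter-Glo, 10 min) measures survival of drug-selected KB-V1 MDR cells after 72 h, 37 degrees C compound exposure. Medium: phenol-red-free DMEM, 10% FBS. Values from fitted concentration-response curves.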
# Giardia kill: Giardia lamblia killing | Giardia lamblia trophozoite viability | activity change, % at 7.66 µM, hits read low | 0.15% of 340,000 active; in the data active = activity change below about -80%; inconclusive = between about -30% and that limit;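 note: parasites exposed to compound for two days anaerobically before the ATP read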
#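 Killing of trophozoites was scored by loss of ATP luminescence after a 48 hrs anaerobic exposure to compounds at 37 deg C, using 100 cells per well.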
# * marks the source's active call; other numbers are inactive results; i = inactive; u = inconclusive; x = no result shown; ! = a repeat was not active. Unless noted, calls come from the whole dose curve; as a rule, active = well fitted curve in the direction sought with a large enough effect; inconclusive = small, poorly fitted or top-dose-only effect, or another doubt; inactive = no such curve, though single readings can be large; an effect the other way counts as inactive or inconclusive. Unless noted, % is set by controls: 0 for no effect and ±100 for the full control effect.
SMILES,KB-3-1 cytotox,PI4K2A inh,Nrf2 inh,A549 viability,KB-V1 MDR tox,Giardia kill
COc1ccc(Nc2oc(-c3ccc(COc4ccccc4C)o3)nc2C#N)cc1,i,3,u,-9%,i,x
CCOC(=O)c1c(C)[nH]c(C)c1C(=O)COC(=O)c1sccc1C,i,-3,-11%,-7%,18µM*,2
COc1ccc(Cl)cc1C(=O)NCCS(=O)(=O)N1CCN(c2ccccc2OC)CC1,x,2,x,-11%,x,x
CCCCCc1c(-c2ccc(F)cc2F)ncn1CCc1ccccc1OC,u,0,x,x,13µM*,x
CCCCOCCCNC(=O)C[C@@H]1C[C@@]2(C(=O)OC)CC(C)(C)CC=C2N(Cc2cccc3ccccc23)C1=O,u,-3,x,x,21µM*,x
Cc1cccc(OCCC(=O)Nc2ccc(C)c(S(=O)(=O)N3CCOCC3)c2)c1,u,2,u,4%,i,-9
CCOC(=O)c1oc2ccc(S(=O)(=O)Nc3ccc4c(c3)n(C)c(=O)n4C)cc2c1C,u,1,21µM*,-5%,u,2
COC[C@@H]1CCCN1c1ccc2c(c1)OCCCN(C1CC1)S2(=O)=O,x,-4,x,x,x,x
CCN(CC)S(=O)(=O)c1cccc(NC(=O)c2ccc(-n3nc(C)cc3C)cc2)c1,u,2,18µM*,u,2.9µM*,-20
CCc1nc2ccccc2c(C(=O)OCC(=O)NCc2ccc3c(c2)OCO3)c1C,i,1,1%,0%,i,-5
O=C(CN1CCCCC1)N/N=C/c1ccc(Cl)cc1Cl,i,4,9%,-1%,i,11
Cc1nc2scc(C)n2c(=O)c1S(=O)(=O)NCCc1ccccc1,i,7,20%,8%,i,0
COc1ccc(-c2noc(CSc3nc(N)cc(=O)[nH]3)n2)cc1,21µM*!,0,u,-16%,u,21
Cc1ccc2c(c1)C1(C=CC(=O)C=C1)CC(=O)N2C,x,x,-5%,-6%,x,-8
O=C(NCC(c1ccccc1)c1ccccc1)[C@H](Cc1ccccc1)NC1(C(=O)NC2CCCCC2)CCCC1,x,-1,x,x,x,x
O=C(N/N=C/c1ccc2c(c1)OCO2)C1COc2ccccc2O1 (configuration not stated),i,2,24%,0%,10µM*,-1
CCCCCc1c(-c2ccccc2)ncn1CCc1ccccc1OC,u,-1,x,x,15µM*,x
O=C(NC(=S)Nc1ccc(S(=O)(=O)N2CCCCC2)cc1)c1cccs1,u,2,-22%,1%,3.3µM*,-2
CC(=O)Nc1ccc(-c2csc(Nc3ccc(Cl)cn3)n2)cc1,u,-3,15µM*,-18%,u,-22
COc1cc(-c2ccc3ncnc(NCC4CCCO4)c3c2)cc(OC)c1OC (configuration not stated),i,x,u,-1%,i,x
CCc1ccc(NC(=O)N(Cc2cccnc2)Cc2ccco2)cc1,i,-1,x,-4%,15µM*,-21
C[C@@H](c1ccccc1)N1C[C@@H](COCc2ccccc2)Oc2cc(N3CC[C@@H](O)C3)ccc2S1(=O)=O,i,-1,x,x,i,x
O=C(NCCCO)C(=O)NCC(c1ccc2c(c1)OCO2)N1CCOCC1 (configuration not stated),x,1,x,10%,x,x
COc1cccc(C2=CC(c3ccc(OC)c(OC)c3OC)n3nnnc3N2)c1 (configuration not stated),i,-1,-11%,-2%,i,-3
CC(=O)Nc1ccc(CNc2nc3cc(-c4ccc(F)cc4)sc3c(=O)n2C)cc1,i,-3,x,x,i,x
SMILES,KB-3-1 cytotox,PI4K2A inh,Nrf2 inh,A549 viability,KB-V1 MDR tox,Giardia kill
C[n+]1ccnc2cc(Cl)ccc21,4.1µM*,x,x,x,5.8µM*,x
CC(=O)Nc1ccc(Nc2ncnc3c2cnn3-c2cccc(C)c2)cc1,i,1,u,-2%,16µM*,-4
Cc1cc(C(=O)COc2ccc(-c3nnco3)cc2)c(C)n1Cc1ccccc1,16µM*,5,u,-22%,2.9µM*,5
COc1cc(/C=C/c2ccc3cccc(OC)c3n2)c(OC(C)=O)c([N+](=O)[O-])c1,u,-5,26µM*,9.2µM*,u,u
COc1cccc(CNC(=O)CN(c2ccc(C(C)C)cc2)S(=O)(=O)c2c(C)noc2C)c1,i,2,16µM*,-5%,i,8
Cc1ccccc1NC(=O)O[C@H]1CC[C@@]23CCCN2C(=O)CCC[C@H]3[C@H]1C,x,0,x,x,x,x
O=C(N/N=C/c1sc(N2CCOCC2)nc1-c1ccccc1)c1cccc(S(=O)(=O)N2CCOCC2)c1,4.1µM*,1,u,u,i,-12
NC(=O)[C@H]1CC2(CC(c3cccc(NC(=O)COc4ccc(Cl)cc4)c3)=NO2)CN1C(=O)c1ccccc1C(=O)c1ccccc1 (some centres not stated),21µM*,1,u,-16%,i,6
Cc1cc(-c2ccccc2)nc(N/N=C/c2ccc(O)cc2O)n1,u,2,u,-13%,u,-6
Cc1cc(C)cc(N(CC(=O)NC2CCC(C)CC2)S(=O)(=O)c2cccs2)c1 (configuration not stated),x,3,x,x,x,x
COCCCNC(=O)C[C@@H]1C(=O)N(CCc2ccc(Cl)cc2)C2=CCCCC[C@]21C(=O)OC,x,-1,x,x,x,x
Cc1nnc(NC(=O)c2ccc(S(=O)(=O)N3CCCCC3)cc2)s1,i,9,3%,-1%,i,-11
CC1=NN(c2ccccc2)C(=O)C1,i,u,-2%,-5%,i,6
Cc1ccc(C2=C(O)C(=O)C(c3ccc(C)cc3)=C(O)C2=O)cc1,u,1,u,u,15µM*,-4
Cc1ccc(NC(=O)c2ccc(NCCN)c([N+](=O)[O-])c2)cc1,u,-1,1%,-1%,i,8
CCOC(=O)c1c(-c2ccccc2Cl)csc1NC(=O)c1cc(S(=O)(=O)N2CCOCC2)ccc1C,i,-2,-18%,u,10µM*,-13
CCOc1ccccc1CNC(=O)c1cc2oc3ccccc3c2n1C,7.3µM*,4,u,1%,u,2
Cc1ccc2c(c1)c1c3n2CCN(CCC#N)C3CCC1 (configuration not stated),i,0,x,x,18µM*,x
O=C(COC(=O)c1c2c(nc3ccccc13)/C(=C/c1ccco1)CC2)NC1CCCC1,i,u,5%,u,16µM*,-11
Cc1cccc(N2CCN(S(=O)(=O)c3csc(C(N)=O)c3)CC2)c1C,21µM*,-2,u,-1%,i,x
